# Results as given in PubChem BioAssay.
# “And” between values parts separate entries of the source, which are not always exact repeats. Identical values can stand only once. The source made the active and inactive calls.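 The calls were made as follows, unless noted: active = thallium flux through the channel raised or lowered by more than 3 SD from vehicle-only wells, actives on both sides; inactive = the rest.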
# Assays:
# [1] = P. berghei load reduction in hepatocytes – cell-based, HepG2, luciferase luminescence, HepG2 viability, primary screen (AID 624349; in the data active = parasite load remaining mostly below about 12%, no sharp cut-off; inactive = mostly above about 10%;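 also: 100% = mean of DMSO negative control wells on the same plate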); conditions: P. berghei liver stage in HepG2, luciferase luminescence, concentration not given here; parasite load remaining: stronger effect = lower value; viability: measured here: HepG2 viability without parasites
# [2] = viability loss with induced miR-34 in A549 – imaging, A549 dox-inducible miR-34, nuclei and caspase counts, primary screen (AID 1347080;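 active = compounds whose cell count with miR-34 switched on is under 0.7 times the count with it off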); conditions: A549 miR-34 inducible, Hoechst nuclei count, 48 h
# [3] = MELAS cybrid and Rieske KO viability enhancers – cell-based, MELAS cybrids, Rieske KO mouse fibroblasts, CellTiter-Glo, primary screen (AID 1508586;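 active = mean z-score across replicates of 1.96 or higher in either the MELAS or the Rieske mutant cell line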;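 also: z relative to plate mean and SD of compound and empty wells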); conditions: low glucose
# [4] = galactose survival enhancers in mitochondrial complex I cybrids – cell-based, galactose medium, ATP luminescence, primary screen (AID 1645843;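 active = z-score of at least 1.8 in each of two replicates, scored against plate mean and spread of sample wells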;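 also: positive z means more ATP and so rescue of galactose-driven cybrid death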); conditions: complex I mutant cybrid cells, 72 h, stronger effect = higher value
# F380Y = assay: BK channel mutant inhibitors and activators – cell-based, U2OS BacMam, thallium flux, beta subunits, selectivity assay, profiling panel (AID 1259406); conditions: U2OS BacMam BK variants, at 30 µM;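 also: initial slope of Thallos dye fluorescence rise after thallium is added; log ratio against the mean of 0.3% DMSO vehicle wells on the same plate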
# F380Y/beta1 = assay: as above; conditions: U2OS BacMam BK variants, at 30 µM
# F380Y/beta2Delta = assay: as above; conditions: U2OS BacMam BK variants, at 30 µM
# F380Y/beta4 = assay: as above; conditions: U2OS BacMam BK variants, at 30 µM
# [5] = target: Calcium-activated potassium channel subunit alpha-1 (Homo sapiens) + Leucine-rich repeat-containing protein 26 (Homo sapiens) (UniProt Q12791+Q2I0M4); assay: as above; conditions: U2OS BacMam BK variants, F380Y/Slo1WT/gamma1, at 30 µM
# Calcium-activated potassium channel subunit alpha-1 (Homo sapiens) + Leucine-rich repeat-containing protein 26 (Homo sapiens), sequence (Q2I0M4 whole entry, looked up, one chain of several): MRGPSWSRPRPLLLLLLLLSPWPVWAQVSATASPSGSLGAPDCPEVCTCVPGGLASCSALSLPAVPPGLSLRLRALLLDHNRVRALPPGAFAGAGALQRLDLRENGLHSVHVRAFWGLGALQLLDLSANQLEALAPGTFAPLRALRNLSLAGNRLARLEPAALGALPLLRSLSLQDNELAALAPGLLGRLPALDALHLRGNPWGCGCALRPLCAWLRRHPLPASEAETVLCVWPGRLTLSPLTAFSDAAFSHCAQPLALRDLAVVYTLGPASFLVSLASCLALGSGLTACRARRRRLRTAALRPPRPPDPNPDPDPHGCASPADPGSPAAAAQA
# R275C = assay: as above; conditions: U2OS BacMam BK variants, at 30 µM
# R275C/beta1 = assay: as above; conditions: U2OS BacMam BK variants, at 30 µM
# R275C/beta2Delta = assay: as above; conditions: U2OS BacMam BK variants, at 30 µM
# R275C/beta4 = assay: as above; conditions: U2OS BacMam BK variants, at 30 µM
# R275C/Slo1WT/beta2 = assay: as above; conditions: U2OS BacMam BK variants, at 30 µM
# [6] = signal quenchers or enhancers, Cy5 substrate/SSB – biochemical, NIH Clinical Collection, E. coli SSB, artefact control for HCV NS3 helicase inhibitor project (AID 743268; call rule not given here); conditions: Cy5-oligo bound E. coli SSB, fluorescence interference
# [7] = tested on: Hepatitis C virus NS3 helicase; assay: blockers of NS3h binding to DNA – biochemical, fluorescence polarization, NIH Clinical Collection, primary screen (AID 743270; call rule not given here); conditions: NS3 helicase binding to Cy5-dT15 DNA, stronger effect = higher value, concentration not given here
# [8] = target: Single-stranded DNA-binding protein (Escherichia coli (strain K12)) (UniProt P0AGE0); assay: SSB-ssDNA binding inhibitors – biochemical, fluorescence polarization, NIH Clinical Collection, counter-screen for HCV NS3 helicase inhibitor project (AID 743271; in the data active = inhibition above about 28%); conditions: E. coli SSB-DNA binding, stronger effect = higher value, concentration not given here
# [9] = compounds distorting NS3 helicase fluorescence signal – biochemical, NIH Clinical Collection, artefact control for HCV NS3 helicase inhibitor project (AID 743272; call rule not given here;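 also: HCV NS3 helicase with a Cy5 labelled single stranded DNA probe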); conditions: fluorescence interference counterscreen, HCV NS3 helicase assay; stronger effect = lower value
# [10] = tested on: Neuropilin-2 / VEGF-C interaction (human); assay: small molecules blocking Neuropilin-2/VEGF-C interaction – biochemical, microplate binding format, z-score (AID 743281; call rule not given here); conditions: microplate NRP2/VEGF-C binding assay; stronger effect = lower value
# [11] = modulation of C. elegans fzo-1 (AID 1259413; call rule not given here;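 also: fzo-1 mutant C. elegans worms in liquid wells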); conditions: C. elegans fzo-1 modulator screen, mean read-out; stronger effect = higher value
# [12] = stronger effect = lower value, cell number ratio, induced over uninduced
# [13] = measured here: relative caspase fold change +Dox/-Dox
# [14] = measured here: total cells with miR-34 induction, stronger effect = lower value
# [15] = measured here: total cells without miR-34 induction
# [16] = MELAS cybrid survival, CellTiter-Glo 48 h, stronger effect = higher value
# [17] = Rieske KO mouse fibroblast survival, CellTiter-Glo 72 h
compound,measurement,setting,value
CO[C@H]1/C=C/O[C@@]2(C)Oc3c(C)c(O)c4c(O)c(c5c(c4c3C2=O)NC2(CCN(CC(C)C)CC2)N=5)=NC(=O)/C(C)=C\C=C\[C@H](C)[C@H](O)[C@@H](C)[C@@H](O)[C@@H](C)[C@H](OC(C)=O)[C@@H]1C,parasite load remaining,[1],23.3% (inactive)
same,viability,[1],92.9%
same,fold change,[2]; [12],1.03 (inactive)
same,fold change,[2]; [13],1.58
same,cell count,[2]; [14],8520
same,cell count,[2]; [15],8270
same,z-score,[3]; [16],1.35 (inactive)
same,z-score,[3]; [17],1.35
same,z-score,[4],-1.49 (inactive)
same,log fold change Tl+ flux,F380Y,0.0411 (inactive)
same,log fold change Tl+ flux,F380Y/beta1,-0.0629 (inactive)
same,log fold change Tl+ flux,F380Y/beta2Delta,-0.104 (active)
same,log fold change Tl+ flux,F380Y/beta4,-0.0899 (inactive)
same,log fold change Tl+ flux,[5],-0.055 (inactive)
same,log fold change Tl+ flux,R275C,-0.198 (active)
same,log fold change Tl+ flux,R275C/beta1,0.128 (active)
same,log fold change Tl+ flux,R275C/beta2Delta,-0.107 (active)
same,log fold change Tl+ flux,R275C/beta4,0.00982 (inactive)
same,log fold change Tl+ flux,R275C/Slo1WT/beta2,-0.0228 (inactive)
CNC(=O)Oc1ccc2c(c1)[C@]1(C)CCN(C)C1N2C (some centres not stated),parasite load remaining,[1],98.8% (inactive)
same,viability,[1],84.5%
same,fluorescence ratio,[6],1.1 (inactive)
same,inhibition,[7],5.94% (inactive)
same,inhibition,[8],-0.1% (inactive)
same,fluorescence ratio,[9],1.08 (inactive)
same,z-score,[10],-0.245 (inactive)
same,mean signal,[11],259 (inactive)
same,fold change,[2]; [12],0.976 (inactive)
same,fold change,[2]; [13],1.81
same,cell count,[2]; [14],10400
same,cell count,[2]; [15],10600
same,z-score,[4],-1.49 (inactive)
same,log fold change Tl+ flux,F380Y,-0.0388 (inactive)
same,log fold change Tl+ flux,F380Y/beta1,-0.0363 (inactive)
same,log fold change Tl+ flux,F380Y/beta2Delta,-0.00825 (inactive)
same,log fold change Tl+ flux,F380Y/beta4,0.000651 (inactive)
same,log fold change Tl+ flux,[5],0.0144 (inactive)
same,log fold change Tl+ flux,R275C,-0.0205 (inactive)
same,log fold change Tl+ flux,R275C/beta1,0.00244 (inactive)
same,log fold change Tl+ flux,R275C/beta2Delta,-0.0145 (inactive)
same,log fold change Tl+ flux,R275C/beta4,0.023 (inactive)
same,log fold change Tl+ flux,R275C/Slo1WT/beta2,-0.0113 (inactive)
C=C1/C(=C\C=C2/CCC[C@]3(C)[C@@H]([C@H](C)/C=C/[C@@H](O)C4CC4)CC[C@@H]23)C[C@@H](O)C[C@@H]1O,parasite load remaining,[1],78.1% (inactive) and 40.9% (inactive)
same,viability,[1],69.5% and 101%
same,fluorescence ratio,[6],0.98 (inactive)
same,inhibition,[7],-1.98% (inactive)
same,inhibition,[8],2.98% (inactive)
same,fluorescence ratio,[9],0.97 (inactive)
same,fold change,[2]; [12],1.11 (inactive) and 0.946 (inactive)
same,fold change,[2]; [13],1.34 and 1.48
same,cell count,[2]; [14],6690 and 9180
same,cell count,[2]; [15],6000 and 9710
same,z-score,[3]; [16],0.67 (inactive) and -0.148 (inactive)
same,z-score,[3]; [17],-0.0393 and -0.0428
same,z-score,[4],-0.655 (inactive) and -0.545 (inactive)
same,log fold change Tl+ flux,F380Y,0.0327 (inactive)
same,log fold change Tl+ flux,F380Y/beta1,0.217 (active)
same,log fold change Tl+ flux,F380Y/beta2Delta,0.0454 (inactive)
same,log fold change Tl+ flux,F380Y/beta4,0.0579 (inactive)
same,log fold change Tl+ flux,[5],0.0831 (inactive)
same,log fold change Tl+ flux,R275C,-0.0334 (inactive)
same,log fold change Tl+ flux,R275C/beta1,0.143 (active)
same,log fold change Tl+ flux,R275C/beta2Delta,-0.0353 (inactive)
same,log fold change Tl+ flux,R275C/beta4,0.0276 (inactive)
same,log fold change Tl+ flux,R275C/Slo1WT/beta2,0.00965 (inactive)
O=C1c2c(O)cc(O)cc2O[C@H](c2ccc(O)c(O)c2)[C@@H]1O,parasite load remaining,[1],102% (inactive)
same,viability,[1],72.9%
same,fluorescence ratio,[6],1.01 (inactive)
same,inhibition,[7],-0.4% (inactive)
same,inhibition,[8],-1.64% (inactive)
same,fluorescence ratio,[9],1.01 (inactive)
same,z-score,[10],-0.585 (inactive)
same,mean signal,[11],251 (inactive)
same,log fold change Tl+ flux,F380Y,-0.0094 (inactive)
same,log fold change Tl+ flux,F380Y/beta1,0.0164 (inactive)
same,log fold change Tl+ flux,F380Y/beta2Delta,0.0588 (inactive)
same,log fold change Tl+ flux,F380Y/beta4,-0.00507 (inactive)
same,log fold change Tl+ flux,[5],-0.00714 (inactive)
same,log fold change Tl+ flux,R275C,-0.0635 (inactive)
same,log fold change Tl+ flux,R275C/beta1,6.5e-05 (inactive)
same,log fold change Tl+ flux,R275C/beta2Delta,0.0295 (inactive)
same,log fold change Tl+ flux,R275C/beta4,-0.031 (inactive)
same,log fold change Tl+ flux,R275C/Slo1WT/beta2,-0.00661 (inactive)
CCC(C)(C)N=C(NC#N)Nc1cccnc1,parasite load remaining,[1],49.6% (inactive)
same,viability,[1],69.3%
same,fluorescence ratio,[6],0.95 (inactive)
same,inhibition,[7],-2.84% (inactive)
same,inhibition,[8],-3.54% (inactive)
same,fluorescence ratio,[9],0.92 (inactive)
same,z-score,[10],-0.415 (inactive)
same,mean signal,[11],201 (inactive)
same,fold change,[2]; [12],0.909 (inactive)
same,fold change,[2]; [13],1.24
same,cell count,[2]; [14],9920
same,cell count,[2]; [15],10900
same,z-score,[4],0.04 (inactive)
same,log fold change Tl+ flux,F380Y,0.00312 (inactive)
same,log fold change Tl+ flux,F380Y/beta1,0.00744 (inactive)
same,log fold change Tl+ flux,F380Y/beta2Delta,0.00568 (inactive)
same,log fold change Tl+ flux,F380Y/beta4,0.0162 (inactive)
same,log fold change Tl+ flux,[5],0.00265 (inactive)
same,log fold change Tl+ flux,R275C,-0.0443 (inactive)
same,log fold change Tl+ flux,R275C/beta1,-0.0211 (inactive)
same,log fold change Tl+ flux,R275C/beta2Delta,-0.00288 (inactive)
same,log fold change Tl+ flux,R275C/beta4,0.0126 (inactive)
same,log fold change Tl+ flux,R275C/Slo1WT/beta2,-0.00574 (inactive)
O=c1c(O[C@@H]2O[C@H](CO)[C@H](O)[C@H](O)[C@H]2O)c(-c2ccc(O)c(O)c2)oc2cc(O)cc(O)c12,parasite load remaining,[1],108% (inactive)
same,viability,[1],61.9%
same,fluorescence ratio,[6],0.94 (inactive)
same,inhibition,[7],1.98% (inactive)
same,inhibition,[8],15.3% (inactive)
same,fluorescence ratio,[9],1 (inactive)
same,z-score,[10],-0.00792 (inactive)
same,mean signal,[11],249 (inactive)
same,log fold change Tl+ flux,F380Y,-0.00852 (inactive)
same,log fold change Tl+ flux,F380Y/beta1,-0.00723 (inactive)
same,log fold change Tl+ flux,F380Y/beta2Delta,-0.0335 (inactive)
same,log fold change Tl+ flux,F380Y/beta4,-0.027 (inactive)
same,log fold change Tl+ flux,[5],-0.0251 (inactive)
same,log fold change Tl+ flux,R275C,-0.00833 (inactive)
same,log fold change Tl+ flux,R275C/beta1,-0.0329 (inactive)
same,log fold change Tl+ flux,R275C/beta2Delta,0.0189 (inactive)
same,log fold change Tl+ flux,R275C/beta4,0.0212 (inactive)
same,log fold change Tl+ flux,R275C/Slo1WT/beta2,-0.0201 (inactive)
O=C(O[C@H]1[C@H](Oc2ccccc2COC(=O)C2(O)C=CCCC2=O)O[C@H](CO)[C@@H](O)[C@@H]1O)c1ccccc1 (some centres not stated),parasite load remaining,[1],48.8% (inactive)
same,viability,[1],72.8%
same,fluorescence ratio,[6],1 (inactive)
same,inhibition,[7],-0.22% (inactive)
same,inhibition,[8],-2.76% (inactive)
same,fluorescence ratio,[9],0.99 (inactive)
same,z-score,[10],-0.65 (inactive)
same,mean signal,[11],249 (inactive)
same,log fold change Tl+ flux,F380Y,0.0202 (inactive)
same,log fold change Tl+ flux,F380Y/beta1,0.0124 (inactive)
same,log fold change Tl+ flux,F380Y/beta2Delta,-0.0274 (inactive)
same,log fold change Tl+ flux,F380Y/beta4,0.0177 (inactive)
same,log fold change Tl+ flux,[5],-0.0394 (inactive)
same,log fold change Tl+ flux,R275C,0.00346 (inactive)
same,log fold change Tl+ flux,R275C/beta1,0.0475 (inactive)
same,log fold change Tl+ flux,R275C/beta2Delta,0.0175 (inactive)
same,log fold change Tl+ flux,R275C/beta4,0.0193 (inactive)
same,log fold change Tl+ flux,R275C/Slo1WT/beta2,0.0101 (inactive)
